High-throughput results: PubChem, National Center for Advancing Translational Sciences (NCATS)
This is a sample that favours compounds with a hit; in the whole collection about 0.88% have one here.
Glioma ERSR ind: inducers of ER stress response in human glioma cells; U87-MG GRP78 promoter luciferase reporter, 16 h; Potency, µM, hits mostly activators; 0.02% of 420,000 active; AID 602332; active = well fitted curve in the direction sought with a large enough effect; inconclusive = small, poorly fitted or top-dose-only effect, or another doubt; inactive = no such curve, though single readings can be large; an effect the other way counts as inactive or inconclusive; also: series mostly up to about 76 µM; nearly all actives have a fitted effect of over 35% in size
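Stably transfected U87-MG human glioma cells carrying a GRP78-based luminescent sensor were seeded at 1000 cells/well, pin-dosed with compounds and incubated 16 h. Luciferase reagent was then added, and end-point luminescence was read after 10 min at room temperature.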
RGS4 inhibitor: human RGS4 inhibition; P49798; Transcreener GDP fluorescence polarization, RGS4-accelerated GTP hydrolysis; Potency, µM (titrated, usually from 114 µM), actives largely listed as inhibitors; 0.039% of 390,000 active; AID 504845; active = well fitted curve in the direction sought with a large enough effect; inconclusive = small, poorly fitted or top-dose-only effect, or another doubt; inactive = no such curve, though single readings can be large; an effect the other way counts as inactive or inconclusive; also: nearly all actives have a fitted effect of over 75% in size
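MLSMR compounds (23 nl, pin-transferred) preincubated 10 min at room temperature with a 500nM (2x) first reagent, then RGS4 at 900nM (2x) plus Transcreener GDP mix added; fluorescence polarization (620/688 nm) read before and after 90 min at 30 °C.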
CtBP-E1A blk: CtBP/E1A binding inhibition | AlphaScreen GST-E1A/His-CtBP binding, 1536-well; active compounds read low | activity change, % (concentration not given with the values) | 0.49% of 340,000 active
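AlphaScreen with 125 nM GST-E1A and 125 nM His-CtBP (5X stocks) in Tris pH 8.0, 300 mM NaCl, BSA, Tween 20, TCEP. Compounds preincubated 2 h at 37 deg C, then glutathione donor/nickel acceptor beads added for 1 h at 37 deg C in dark.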
Akt phos inh: inhibitors of Akt phosphorylation; AID 651550; activity change, % for hits at 50 µM; Neuro2A IGF-stimulated pAkt S473 HTRF, 20 min; active compounds read low; 0.32% of 360,000 active; in the data active = activity change below about -80%; inconclusive = mostly about -51% to -80%
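Neuro2A cells (4,500/well, DMEM with 0.5% FBS) were treated with compound at a single 50 µM final concentration, stimulated with 6 nM IGF for 20 min at 37 °C, and lysed. Phospho-Akt Ser473 was read by HTRF as 665/615 ratio ×10^4.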
Six1-Eya2 blk: inhibitors of human Six1/Eya2 interaction; Q15475+O00167; AlphaScreen GST-Six1/His-Eya2 binding, biochemical; active compounds read low; 0.56% of 360,000 active; activity change, % (concentration not given with the values); AID 651725
Target sequence (O00167 whole entry, looked up): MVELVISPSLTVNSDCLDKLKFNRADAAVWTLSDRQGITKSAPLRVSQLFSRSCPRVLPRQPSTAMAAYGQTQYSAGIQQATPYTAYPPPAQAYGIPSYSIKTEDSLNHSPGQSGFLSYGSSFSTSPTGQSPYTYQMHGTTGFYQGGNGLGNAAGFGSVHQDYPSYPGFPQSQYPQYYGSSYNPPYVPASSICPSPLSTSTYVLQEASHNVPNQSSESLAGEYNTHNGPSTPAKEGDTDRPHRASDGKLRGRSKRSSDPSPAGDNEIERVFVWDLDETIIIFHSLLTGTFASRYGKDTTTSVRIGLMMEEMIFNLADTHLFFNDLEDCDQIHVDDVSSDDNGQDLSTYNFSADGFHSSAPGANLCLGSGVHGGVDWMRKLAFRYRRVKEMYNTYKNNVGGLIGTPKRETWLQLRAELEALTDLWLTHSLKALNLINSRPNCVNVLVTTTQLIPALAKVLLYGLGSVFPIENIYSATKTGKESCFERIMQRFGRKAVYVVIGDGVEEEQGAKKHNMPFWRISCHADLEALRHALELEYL
Target sequence (Q15475 whole entry, looked up): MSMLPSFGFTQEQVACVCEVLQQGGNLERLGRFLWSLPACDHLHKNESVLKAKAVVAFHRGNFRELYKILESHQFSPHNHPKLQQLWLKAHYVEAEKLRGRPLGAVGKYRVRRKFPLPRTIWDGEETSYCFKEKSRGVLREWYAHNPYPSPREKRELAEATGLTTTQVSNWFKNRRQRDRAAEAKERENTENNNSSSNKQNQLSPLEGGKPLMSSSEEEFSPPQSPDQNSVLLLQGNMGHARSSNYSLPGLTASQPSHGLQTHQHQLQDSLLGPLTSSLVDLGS
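GST-Six1 + His-Eya2 (5X stock: 250/500 nM); Tris pH 8.0, 300 mM NaCl, 0.05% BSA, 0.02% Tween 20; GSH donor/Ni acceptor beads; 1 h 37 °C dark; AlphaScreen readout.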
Large screens that a line does not name were inactive. Rule as the data show it, unless noted: active = activity change below about -65%; inconclusive = mostly about -30% to -63%; inactive = weaker than that.

CCOc1ccc(CCNS(=O)(=O)c2ccc(-c3ccc(=O)[nH]n3)o2)cc1OCC	none
C#Cc1cccc(Nc2ncnc3cc(OC)c(OC)cc23)c1	none (no result: CtBP-E1A blk, Akt phos inh, Six1-Eya2 blk)
CC1OC1c1ccc(-c2ccc(C3OC3C)cc2)cc1 (stereo not given)	CtBP-E1A blk -86
Cc1ccc(S(=O)(=O)Nc2cccc3ncccc23)cc1	none
COC(=O)[C@@H]1CCCN1Cc1ccc2c(c1)CN(Cc1coc3ccc(C)cc3c1=O)CCO2	none (no result: RGS4 inhibitor, CtBP-E1A blk, Akt phos inh, Six1-Eya2 blk)
Nc1ccccc1N=Nc1ccccc1N	CtBP-E1A blk -79, Six1-Eya2 blk inconclusive
O=S1(=O)N=C(N/N=C/c2ccccn2)c2ccccc21	CtBP-E1A blk -81, Six1-Eya2 blk -88
Cc1ccc2[nH]c(=O)c(CN(Cc3ccco3)C(=O)N3CCOCC3)cc2c1	none
CCCc1cc(=O)[nH]c(SCC)n1	none
CC/C=C(/C(=O)N[C@@H]1C(=O)N2C(C(=O)OCOC(=O)C(C)(C)C)=C(COC(N)=O)CS[C@H]12)c1csc(N)n1	none (no result: RGS4 inhibitor, CtBP-E1A blk, Akt phos inh, Six1-Eya2 blk)
CC(C)C(C(=O)O)N1C(=O)/C(=C/C=C/c2ccco2)SC1=S (stereo not given)	RGS4 inhibitor inconclusive, Six1-Eya2 blk -69
COc1cc(C(=O)Nc2ccc(S(=O)(=O)Nc3cnc4ccccc4n3)cc2)cc(OC)c1OC	Glioma ERSR ind 32µM
COc1ccccc1C1=NN(C2=NN=C(N)Cc3ncnn32)C(O)(C(F)(F)F)C1 (stereo not given)	CtBP-E1A blk -65.3, Six1-Eya2 blk inconclusive
Cc1cccc(C)c1NC(=O)CCCSc1nnc(-c2ccco2)o1	Akt phos inh -111%
O=C(N/N=C\c1ccc([N+](=O)[O-])o1)c1cncc(Br)c1	CtBP-E1A blk inconclusive, Six1-Eya2 blk inconclusive
COc1ccccc1C1CN(CC(=O)N2CCC(N3CCOCC3)CC2)Cc2ccccc2O1 (stereo not given)	none (no result: RGS4 inhibitor, CtBP-E1A blk, Akt phos inh, Six1-Eya2 blk)
NC(c1csc(Nc2cc(Oc3ccccc3)ncn2)n1)c1ccccc1Cl (stereo not given)	CtBP-E1A blk inconclusive (no result: RGS4 inhibitor)
COc1cccc(NC(=O)c2ccccc2OCC(=O)Nc2ccc(Br)cc2)c1	none (no result: RGS4 inhibitor, CtBP-E1A blk, Akt phos inh, Six1-Eya2 blk)
CC[C@@H](C)[C@H](NC(=O)OC(C)(C)C)c1nnc(S(=O)(=O)Cc2cc(C)ccc2C)o1	RGS4 inhibitor inconclusive, Akt phos inh -127.2%
CN(C)S(=O)(=O)c1cccc(NC(=S)N/N=C/c2cc(Br)ccc2O)c1	CtBP-E1A blk -93.8, Six1-Eya2 blk -88.4
Cc1ccc(CN(Cc2cc3cc(C)ccc3[nH]c2=O)C(=O)N2CCOCC2)cc1	Akt phos inh -106%
Cc1ccccc1C1(CC(=O)N2CCCC2c2nccs2)CC(=O)N(C2CCCC2)C1=O (stereo not given)	none (no result: RGS4 inhibitor, CtBP-E1A blk, Akt phos inh, Six1-Eya2 blk)
Cc1ccccc1NC(=O)CSc1nnc(-c2ccco2)c(-c2ccco2)n1	RGS4 inhibitor inconclusive, Six1-Eya2 blk inconclusive
COCc1ccc(C(=O)N2CCOc3c(cc(-c4cc(C)c5cccc(OC)c5n4)cc3OC)C2)o1	none (no result: RGS4 inhibitor, CtBP-E1A blk, Akt phos inh, Six1-Eya2 blk)
CC(C)(C)NC(=O)CSc1nncn1NCc1c(Cl)cccc1Cl	none
CCCCNC(=O)[C@@H]1CC=C[C@@H]2CCN(Cc3ccc(OC)c(OC)c3)C(=O)[C@@H]21	none (no result: RGS4 inhibitor, CtBP-E1A blk, Akt phos inh, Six1-Eya2 blk)
COc1ccc(C2=NN(C3=NN=C(N)Cc4ncnn43)C(O)(C(F)(F)F)C2)cc1 (stereo not given)	CtBP-E1A blk -86.2, Six1-Eya2 blk -67.8
N#C/C(=N\Nc1ccc(Cl)cc1)C(=O)c1ccccc1	none
CCCN(CC1CC1)C(=O)COc1ccccc1C(=O)NCc1ccccc1	Akt phos inh -110%
Cc1ccc(NC(=O)c2ccc(Br)cc2)c(C(=O)c2ccccc2)c1	RGS4 inhibitor inconclusive (no result: CtBP-E1A blk, Akt phos inh, Six1-Eya2 blk)
CC(=NC1CCCC1)c1c(C)[nH]n(-c2nc3ccccc3s2)c1=O	Akt phos inh -116%
Cn1c(=O)c2c(ncn2CC(=O)Nc2nc3ccc(F)cc3s2)n(C)c1=O	Akt phos inh -122%
COc1cc(OC)cc(C(=O)Nc2ccc(S(=O)(=O)Nc3cnc4ccccc4n3)cc2)c1	CtBP-E1A blk inconclusive, Six1-Eya2 blk inconclusive
Cc1nn2c(-c3ccc(S(=O)(=O)N4CCN(CCO)CC4)o3)nnc2c2ccccc12	CtBP-E1A blk -75, Six1-Eya2 blk inconclusive
Cc1ccc(SC2=C(N(C)C)C(=O)c3ccccc3C2=O)cc1	RGS4 inhibitor inconclusive, CtBP-E1A blk -86, Six1-Eya2 blk -84
